An excerpt weighted towards active compounds, which were near 1.6% of everything screened.
KCNQ2 inh: KCNQ2 (rat) channel inhibition | O88943 | CHO-K1 KCNQ2, FluxOR thallium flux, 20 min; hits give low values | B-score at 10 µM | hit rate 1.1% among 310,000;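 active = fluorescence ratio B-score at most minus 3 library SDs, with starting brightness B-score within 2 library SDs, cut at about -5.5 in these data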
Target sequence (O88943 whole entry, looked up): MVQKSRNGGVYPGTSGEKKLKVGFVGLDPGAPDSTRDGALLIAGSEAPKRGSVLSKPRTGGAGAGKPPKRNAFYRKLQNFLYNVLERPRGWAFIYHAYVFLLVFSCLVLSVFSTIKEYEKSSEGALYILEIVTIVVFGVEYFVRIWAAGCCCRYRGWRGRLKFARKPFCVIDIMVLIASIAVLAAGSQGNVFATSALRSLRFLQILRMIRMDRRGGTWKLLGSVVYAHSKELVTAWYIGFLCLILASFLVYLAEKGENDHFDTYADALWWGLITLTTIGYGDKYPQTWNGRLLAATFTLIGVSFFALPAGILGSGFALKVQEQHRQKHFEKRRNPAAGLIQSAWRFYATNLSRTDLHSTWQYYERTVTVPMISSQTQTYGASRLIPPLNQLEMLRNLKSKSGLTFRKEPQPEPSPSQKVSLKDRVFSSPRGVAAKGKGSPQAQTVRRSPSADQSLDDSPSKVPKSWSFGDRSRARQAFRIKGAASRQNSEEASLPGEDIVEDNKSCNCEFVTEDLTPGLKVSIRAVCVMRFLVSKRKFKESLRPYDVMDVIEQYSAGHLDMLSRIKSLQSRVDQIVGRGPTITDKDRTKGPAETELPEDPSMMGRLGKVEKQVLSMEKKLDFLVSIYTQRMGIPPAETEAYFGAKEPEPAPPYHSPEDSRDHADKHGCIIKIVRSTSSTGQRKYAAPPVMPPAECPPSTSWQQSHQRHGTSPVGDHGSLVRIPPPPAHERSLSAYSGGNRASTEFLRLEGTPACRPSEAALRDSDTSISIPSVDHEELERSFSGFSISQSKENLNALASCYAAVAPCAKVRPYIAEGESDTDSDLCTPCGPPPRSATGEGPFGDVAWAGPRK
KCNQ2 enhance: KCNQ2 (rat) channel potentiation; CHO-K1 KCNQ2, FluxOR thallium flux fluorescence; hits give high values; hit rate 0.54% among 310,000; AID 2239; O88943; B-score at 10 µM;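 active = fluorescence ratio B-score at least 3 SD of library B-scores, with initial fluorescence B-score within 3 of them, cut at about 5.3 in these data; same plate scores as AID 2156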;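 also: B-score of peak minus minimum over baseline fluorescence ratio after K+ and Tl+ stimulus; positive B-score means potentiation of KCNQ2 with more thallium influx and brighter signal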
An asterisk follows results filed as active; i = inactive; . = not tested or not shown.

SMILES	KCNQ2 inh	KCNQ2 enhance
COCCN1C(=O)C(=O)/C(=C(/O)c2ccc(S(=O)(=O)N3CCCCC3)cc2)C1c1ccc(O)c(OC)c1 (centres undefined)	i	0.54
Cc1ccccc1NC(=S)NCc1ccc(Cl)cc1	i	0.45
Cc1oc2ccc(OCc3ccc(F)cc3Cl)cc2c1C(=O)O	i	7*
Cc1nc2c(cc1NC(=O)C(C)(C)C)nc(C)n2Cc1ccccc1	i	7.3*
COc1ccccc1CNC(=O)c1ccccc1OCc1ccc(F)cc1	i	.
O=C(NCC(c1ccco1)N1CCc2ccccc2C1)C(=O)Nc1cc(F)ccc1F (centres undefined)	-6.2*	-6.2
Cc1nc(-c2ccc(NC(=O)CC(C)C)cc2)cs1	i	1.1
CCOc1ccccc1-c1nc(CN2CCCN(C(=O)c3ccco3)CC2)c(C)o1	i	.
O=C(NC(=S)N(CCc1ccccc1)CCc1ccccc1)c1ccco1	i	16*
O=C(NNC(=O)c1ccccc1Cl)c1ccccc1Cl	i	0.96
CCOC(=O)c1cc(NC(=O)N(C)C2CCCCC2)c(C)nc1C	i	1
CCOc1ccc(CC(=O)N/N=C/c2sccc2C)cc1	i	.
Cc1ccc(S(=O)(=O)N2CCC(=O)N(C(COCc3cccc(C)c3)Cc3ccccc3)CC2)cc1 (centres undefined)	-6.5*	-6.5
CCC(=O)Nc1cc(-c2nn(C)c(=O)c3ccccc23)ccc1N1CCOCC1	i	.
COc1ccc(C)cc1NC(=O)C1CCCN(S(=O)(=O)c2cccc3cccnc23)C1 (centres undefined)	i	0.04
O=c1c2c(-c3cccs3)csc2ncn1/N=C/c1ccccn1	i	.
CC1CC2(CCCCC2)Nc2ccc3ccccc3c21 (centres undefined)	i	.
O=C(CCc1ccccc1)N/N=C/c1cccc([N+](=O)[O-])c1	i	2.2
COc1ccc(OCCOC(=O)c2nc3nccc(C)n3n2)cc1	i	.
O=C(COc1ccccc1)NCCSCc1ccccc1Cl	i	.
CCCCCNc1nc(NCCCO)c(C#N)c2c1CN(C)CC2	i	1.8
Cc1cc(C)c(C#N)c(OCC(=O)c2ccccc2)n1	i	0.86
NCCCC[C@H]1CNC(=S)N1CCc1cccc(F)c1	i	0.79
COc1ccccc1NC(=O)c1ccc(COc2ccccc2OC)o1	i	.
O=C(Cc1cccs1)N1CCN(c2ccc([N+](=O)[O-])cc2)CC1	-5.5*	-5.5
SMILES	KCNQ2 inh	KCNQ2 enhance
COc1ccc(Br)cc1CNC(=O)c1ccc2c(c1)N(C)CCS2	-6.4*	-6.4
CC(OC(=O)Cn1[nH]c(=O)c2ccccc2c1=O)C(=O)Nc1cccc(Cl)c1 (centres undefined)	i	1.1
CN(C1=C(NC(=O)c2ccccc2)C(=O)c2ccccc2C1=O)C1CCS(=O)(=O)C1 (centres undefined)	i	3.5
O=c1c2ccccc2nc(SCc2cccc(F)c2)n1Cc1ccco1	-6.2*	-6.2
Cc1ccc(-c2csc(NC(=O)N3CCOCC3)n2)cc1	i	0.63
COc1ccc(C)cc1S(=O)(=O)N1CCCC(C(=O)N2CCOCC2)C1 (centres undefined)	i	1.4
O=C(NCCCN1CCOCC1)c1cccc(S(=O)(=O)Nc2ccccc2Cl)c1	i	.
S=C(Nc1ccc(Cl)cc1Cl)NC1CCN(Cc2ccccc2)CC1	i	0.91
O=C1CC(=O)Nc2cc(S(=O)(=O)Nc3ccc(Cl)c(C(F)(F)F)c3)ccc2N1	i	0.01
O=C(COc1ccc(-c2nnc(N3CCCCC3)c3ccccc23)cc1)N1CCCCC1	i	.
CC(=O)N/C(=C/c1ccc(OS(=O)(=O)c2ccc(C)cc2)cc1)C(=O)Nc1ccc(C(=O)O)cc1	i	1.1
COc1ccc(NC(=O)CNC(=O)C23CC4CC(CC(C4)C2)C3)c(OC)c1	i	.
CC(C)(C)OC(=O)[C@H]1[C@H](c2ccc([N+](=O)[O-])cc2)C2(C(=O)c3ccccc3C2=O)C2c3ccccc3C=NN21 (some centres undefined)	-6.1*	-6.1
COc1ccc(/C=C2\SC(=O)NC2=S)cc1OC	i	5.9*
O=C(NCC1CCN(Cc2cccc(Cl)c2)CC1)Nc1ccccc1Cl	i	1.4
CCCOc1ccc(/C=N/NC(=O)c2ccc3c(c2)OCO3)c(OCCC)c1	i	0.08
O=C(COc1ccc(F)cc1)N1c2ccccc2CCc2ccccc21	i	.
Cc1ccccc1OCC(=O)Nc1ccccc1C(=O)NC1CC1	i	.
CCC(C)c1ccc(NC(=O)COc2c(F)c(F)c(C(F)(F)F)c(F)c2F)cc1 (centres undefined)	i	6.1*
CCOC(=O)c1cc(-c2ccco2)nc2c1c(C)nn2-c1ccccc1	-6*	-6
COC(=O)CCC(=O)NC(=S)Nc1ccc(S(=O)(=O)Nc2cc(OC)nc(OC)n2)cc1	-6.4*	-6.4
N#Cc1ccccc1OCC(=O)NCC(c1cccs1)N1CCOCC1 (centres undefined)	i	1.4
COCCN(C(=S)Nc1cc(C)cc(C)c1)C(C)c1cccs1 (centres undefined)	i	8*
Cc1ccc(C23CC4CC(CC(C(=O)OCC(=O)NC5CCS(=O)(=O)C5)(C4)C2)C3)cc1 (centres undefined)	i	0.55
Cn1c(=O)c2c(SCC(=O)N3CCOCC3)nc(C3CCCCC3)nc2n(C)c1=O	i	3.8
SMILES	KCNQ2 inh	KCNQ2 enhance
COc1ccccc1/C=C/C(=O)NC(=S)NCC1CCCO1 (centres undefined)	-7.1*	-7.1
COc1cccc(CNC(=O)CCC2CCCN(C(=O)c3cc4ccccc4o3)C2)c1 (centres undefined)	-6.4*	-6.4
CN(C)S(=O)(=O)N1CCN(C(=O)c2ccc3c(c2)OCO3)CC1	i	1.4
O=[N+]([O-])c1cccc(OCCCN2CCC(Cc3ccccc3)CC2)c1	-5.7*	-5.7
CCC1CCCCN1C(=O)CCc1nnc(C2CCCCC2)o1 (centres undefined)	i	0.01
CCC(C)(C)NS(=O)(=O)c1cc(CN2C(=O)c3cccnc3C2=O)ccc1OC	i	.
C/C(CCC(=O)O)=N/Nc1ccc([N+](=O)[O-])cc1[N+](=O)[O-]	i	1.6
COc1ccc(/C=N/NC(=O)c2ccc3c(c2)NC(=O)C(C)(C)O3)cc1OC	i	2.2
COc1ccccc1C1CN(c2ccc(F)cc2F)N=C1c1cccs1 (centres undefined)	-7.8*	-7.8
CCc1ccc(-c2cc(C(=O)N/N=C/c3ccco3)[nH]n2)cc1	i	1.3
CCC(C)NC(=O)Cn1cc(S(=O)(=O)N2CCN(c3ccccc3F)CC2)c2ccccc2c1=O (centres undefined)	i	.
FC(F)(F)c1cnc(Oc2ccc(-c3nnco3)cc2)c(Cl)c1	i	.
Brc1cccc(C=Nc2cccc3ncccc23)c1	i	0.34
CC(C)CCNC(=O)Cc1csc(-c2ccccc2)n1	i	.
COc1ccccc1N1CCN(/N=C\c2sccc2C)CC1	-6.2*	-6.2
COc1ccc2nc(N3C(=O)/C(=C/c4ccccc4)NC3=S)sc2c1	i	23*

Bioassay records from PubChem BioAssay.
